# Calls of active or inactive are those of the source. How the source made its calls: active means hit-call score of the fitted dose curve at least 0.9, where 1 is the maximum; inactive means score below 0.9.
# Assays:
# Details in all cases: mRNA level, 48 h; actives raise or lower the signal
# [1] = read-out: Heat shock 70 kDa protein 1 (HSPA1A), gene 3303; experiment: LTEA_HepaRG_HSPA1A: Life Technologies and Expression Analysis (LTEA) Assay for Heat shock 70 kDa protein 1 (HSPA1A) using HepaRG (AID 2283502)
# How it was run: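 Differentiated human HepaRG cells in serum-free induction medium were exposed in duplicate for 48 h to eight concentrations (top 100 uM, half-log steps, 0.5% DMSO). HSPA1A mRNA was quantified by qRT-PCR, normalized to ACTB, GAPDH and POLR2A, and fitted bidirectionally against DMSO.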
# [2] = read-out: Hypoxia-inducible factor 1-alpha (Homo sapiens) (UniProt Q16665); experiment: LTEA_HepaRG_HIF1A: Life Technologies and Expression Analysis (LTEA) Assay for Hypoxia-inducible factor 1 (HIF1A) Trancription factor using HepaRG (AID 2283503)
# How it was run: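 HepaRG, 48 h exposure, 8-pt half-log series from 100 uM, 0.5% DMSO vehicle, duplicates. Readout: HIF1A transcript by qRT-PCR (Fluidigm array), housekeeping-normalised. Bidirectional curve fit vs DMSO baseline.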
# [3] = read-out: 3-Hydroxy-3-Methylglutaryl-CoA Synthase 2 (HMGCS2), HMGCS2 (gene 3158); experiment: LTEA_HepaRG_HMGCS2: Life Technologies and Expression Analysis (LTEA) Assay for 3-Hydroxy-3-Methylglutaryl-CoA Synthase 2 (HMGCS2) using HepaRG (AID 2283504)
# How it was run: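 Human HepaRG cells in serum-free induction medium were exposed in duplicate for 48 h to 8-point half-log series from 100 uM top in 0.5% DMSO. HMGCS2 mRNA measured by TaqMan qRT-PCR, normalised to ACTB, GAPDH, POLR2A; bidirectional fit versus DMSO.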
# HGF (gene 3082) = experiment: LTEA_HepaRG_HGF: Life Technologies and Expression Analysis (LTEA) Assay for Hepatocyte Growth Facto (HGF) using HepaRG (AID 2283505)
# How it was run: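 Differentiated HepaRG cells in serum-free induction medium exposed 48 h in duplicate, 8 half-log concentrations from 100 uM in 0.5% DMSO. HGF mRNA by qRT-PCR, normalised to ACTB, GAPDH, POLR2A; bidirectional fitting.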
# [4] = read-out: Insulin Like Growth Factor 1 (IGF1), IGF1 (gene 3479); experiment: LTEA_HepaRG_IGF1: Life Technologies and Expression Analysis (LTEA) Assay for Insulin Like Growth Factor 1 (IGF1) using HepaRG (AID 2283506)
# How it was run: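 Differentiated human HepaRG cells were dosed for 48 h in serum-free induction medium with 0.5% DMSO, eight half-log concentrations up to 100 uM, in duplicate. IGF1 mRNA was quantified by qRT-PCR normalized to ACTB, GAPDH, POLR2A; bidirectional fitting versus DMSO.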
# [5] = read-out: Intercellular Adhesion Molecule 1 (ICAM1), ICAM1 (gene 3383); experiment: LTEA_HepaRG_ICAM1: Life Technologies and Expression Analysis (LTEA) Assay for Intercellular Adhesion Molecule 1 (ICAM1) using HepaRG (AID 2283507)
# How it was run: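 Differentiated human HepaRG cells in serum-free induction medium exposed 48 h in duplicate to 8 half-log concentrations (top 100 uM, 0.5% DMSO). ICAM1 mRNA quantified by TaqMan qRT-PCR, normalized to ACTB, GAPDH and POLR2A; bidirectional fitting versus DMSO.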
# [6] = read-out: Insulin-like growth factor-binding protein 1 (IGFBP1), IGFBP1 (gene 3484); experiment: LTEA_HepaRG_IGFBP1: Life Technologies and Expression Analysis (LTEA) Assay for Insulin-like growth factor-binding protein 1 (IGFBP1) using HepaRG (AID 2283508)
# How it was run: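 HepaRG cells, plated 48 h then switched to serum-free induction medium, exposed in duplicate for 48 h to 8-point half-log series from 100 uM in 0.5% DMSO. mRNA measured by qRT-PCR, normalized to ACTB/GAPDH/POLR2A; bidirectional fit versus DMSO.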
# [7] = read-out: Interleukin 6 (IL6), IL6 (gene 3569); experiment: LTEA_HepaRG_IL6: Life Technologies and Expression Analysis (LTEA) Assay for Interleukin 6 (IL6) using HepaRG (AID 2283509)
# How it was run: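 HepaRG, ~100,000 cells/well, 48 h pre-culture; serum-free induction medium; cmpd 8-pt half-log from 100 uM, 0.5% DMSO, duplicate, 48 h. Lysis in RLT, TaqMan qRT-PCR; gain or loss vs DMSO.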
# [8] = read-out: Interleukin 6 Receptor (IL6R), IL6R (gene 3570); experiment: LTEA_HepaRG_IL6R: Life Technologies and Expression Analysis (LTEA) Assay for Interleukin 6 Receptor (IL6R) using HepaRG (AID 2283510);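 on AC50: TaqMan qRT-PCR signal normalized to ACTB GAPDH and POLR2A housekeeping genes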
# How it was run: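 Differentiated human HepaRG cells, plated 48 h then switched to serum-free induction medium, were dosed in duplicate for 48 h at eight half-log concentrations up to 100 uM in 0.5% DMSO. IL6R mRNA quantified by qRT-PCR, normalized to ACTB/GAPDH/POLR2A; bidirectional fit versus DMSO.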
# [9] = read-out: Potassium channel subfamily K member 1 (KCNK1), KCNK1 (gene 3775); experiment: LTEA_HepaRG_KCNK1: Life Technologies and Expression Analysis (LTEA) Assay for Potassium channel subfamily K member 1 (KCNK1) using HepaRG (AID 2283511)
# How it was run: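 Gain or loss of KCNK1 mRNA is the read-out, quantified by qRT-PCR against three housekeeping genes after 48 h chemical treatment of human HepaRG liver cells. Concentrations ran from 100 uM downward in half-log steps, vehicle 0.5% DMSO.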
# [10] = read-out: Keratin 19 (KRT19), KRT19 (gene 3880); experiment: LTEA_HepaRG_KRT19: Life Technologies and Expression Analysis (LTEA) Assay for Keratin 19 (KRT19) using HepaRG (AID 2283512)
# How it was run: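 Differentiated HepaRG cells in serum-free induction medium, exposed 48 h in duplicate to 8 half-log concentrations up to 100 uM in 0.5% DMSO. KRT19 mRNA by qRT-PCR, normalized to ACTB, GAPDH, POLR2A; bidirectional fit vs DMSO.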
# [11] = read-out: JUN Transcription Factor, JUN (gene 3725); experiment: LTEA_HepaRG_JUN: Life Technologies and Expression Analysis (LTEA) Assay for JUN Transcription Factor using HepaRG (AID 2283513)
# How it was run: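 Differentiated HepaRG cells were exposed to chemicals for 48 h in serum-free induction medium, 8 concentrations from 100 uM in half-log steps, 0.5% DMSO vehicle, in duplicate. JUN mRNA was quantified by TaqMan qRT-PCR, normalized to ACTB, GAPDH, POLR2A.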
# [12] = read-out: Lipase C (LIPC), LIPC (gene 3990); experiment: LTEA_HepaRG_LIPC: Life Technologies and Expression Analysis (LTEA) Assay for Lipase C (LIPC) using HepaRG (AID 2283514)
# How it was run: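 Read-out is LIPC transcript level by TaqMan qRT-PCR, normalized to three housekeeping genes, after 48 h chemical treatment of human HepaRG liver cells. Curves span eight concentrations topping at 100 uM; activity in either direction scored relative to 0.5% DMSO.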
# [13] = read-out: Lipoprotein lipase (LPL), LPL (gene 4023); experiment: LTEA_HepaRG_LPL: Life Technologies and Expression Analysis (LTEA) Assay for Lipoprotein lipase (LPL) using HepaRG (AID 2283515)
# How it was run: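 Read-out is LPL transcript level by qRT-PCR, normalized to three housekeeping genes and fitted bidirectionally against the DMSO control. Human HepaRG cells received chemicals for 48 h at up to 100 uM.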
# [14] = read-out: matrix metalloproteinase-10 (MMP10), MMP10 (gene 4319); experiment: LTEA_HepaRG_MMP10: Life Technologies and Expression Analysis (LTEA) Assay for matrix metalloproteinase-10 (MMP10) using HepaRG (AID 2283517)
# How it was run: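 Gain or loss of MMP10 mRNA is fitted relative to the 0.5% DMSO vehicle. The human hepatic line HepaRG receives a 48-hour serum-free exposure, in duplicate, with a maximum concentration of 100 uM.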
# MYC, MYC (gene 4609) = experiment: LTEA_HepaRG_MYC: Life Technologies and Expression Analysis (LTEA) Assay for MYC using HepaRG (AID 2283518)
# How it was run: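 Differentiated HepaRG cells exposed 48 h in serum-free induction medium to 8 concentrations (top 100 uM, half-log steps; 0.5% DMSO), duplicate. MYC mRNA measured by Fluidigm qRT-PCR, normalized to ACTB, GAPDH, POLR2A; bidirectional fit versus DMSO.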
# [15] = read-out: Paternally Expressed 10 (PEG10), PEG10 (gene 23089); experiment: LTEA_HepaRG_PEG10: Life Technologies and Expression Analysis (LTEA) Assay for Paternally Expressed 10 (PEG10) using HepaRG (AID 2283520)
# How it was run: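 Differentiated HepaRG cells, plated 48 h then switched to serum-free induction medium, were exposed in duplicate for 48 h to eight half-log concentrations topping at 100 uM in 0.5% DMSO. PEG10 mRNA was quantified by TaqMan qRT-PCR, normalised to ACTB, GAPDH and POLR2A.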
# [16] = read-out: Nuclear factor NF-kappa-B p105 subunit (Homo sapiens) (UniProt P19838); experiment: LTEA_HepaRG_NFKB1: Life Technologies and Expression Analysis (LTEA) Assay for Nuclear Factor Kappa B Subunit 1 (NFKB1) using HepaRG (AID 2283521)
# How it was run: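 HepaRG, 48 h exposure; 8-pt half-log series from 100 uM in 0.5% DMSO; duplicates. Readout: NFKB1 mRNA by qRT-PCR (Fluidigm arrays), housekeeping-normalized. Gain/loss fit vs DMSO baseline.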
# [17] = read-out: MicroRNA 122 (MIR122), gene 406906; experiment: LTEA_HepaRG_MIR122: Life Technologies and Expression Analysis (LTEA) Assay for MicroRNA 122 (MIR122) using HepaRG (AID 2283516); further: the transcript read is the microRNA miR-122
# How it was run: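 Differentiated human HepaRG cells were exposed 48 h in serum-free induction medium to eight half-log concentrations (top 100 uM, 0.5% DMSO). Transcript level was measured by TaqMan qRT-PCR, normalized to ACTB, GAPDH and POLR2A, and fitted bidirectionally versus DMSO.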
# [18] = read-out: matrix metalloproteinase-3 (MMP3), MMP3 (gene 4314); experiment: LTEA_HepaRG_MMP3: Life Technologies and Expression Analysis (LTEA) Assay for matrix metalloproteinase-3 (MMP3) using HepaRG (AID 2283519)
# How it was run: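 HepaRG, human; 48 h dosing, 8 conc. (max 100 uM, half-log), duplicate, 0.5% DMSO. Readout: MMP3 transcript by Fluidigm TaqMan qRT-PCR, ACTB/GAPDH/POLR2A-normalised. Gain or loss fitted vs DMSO.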
# Sequence of Nuclear factor NF-kappa-B p105 subunit (Homo sapiens) (P19838 whole entry, looked up): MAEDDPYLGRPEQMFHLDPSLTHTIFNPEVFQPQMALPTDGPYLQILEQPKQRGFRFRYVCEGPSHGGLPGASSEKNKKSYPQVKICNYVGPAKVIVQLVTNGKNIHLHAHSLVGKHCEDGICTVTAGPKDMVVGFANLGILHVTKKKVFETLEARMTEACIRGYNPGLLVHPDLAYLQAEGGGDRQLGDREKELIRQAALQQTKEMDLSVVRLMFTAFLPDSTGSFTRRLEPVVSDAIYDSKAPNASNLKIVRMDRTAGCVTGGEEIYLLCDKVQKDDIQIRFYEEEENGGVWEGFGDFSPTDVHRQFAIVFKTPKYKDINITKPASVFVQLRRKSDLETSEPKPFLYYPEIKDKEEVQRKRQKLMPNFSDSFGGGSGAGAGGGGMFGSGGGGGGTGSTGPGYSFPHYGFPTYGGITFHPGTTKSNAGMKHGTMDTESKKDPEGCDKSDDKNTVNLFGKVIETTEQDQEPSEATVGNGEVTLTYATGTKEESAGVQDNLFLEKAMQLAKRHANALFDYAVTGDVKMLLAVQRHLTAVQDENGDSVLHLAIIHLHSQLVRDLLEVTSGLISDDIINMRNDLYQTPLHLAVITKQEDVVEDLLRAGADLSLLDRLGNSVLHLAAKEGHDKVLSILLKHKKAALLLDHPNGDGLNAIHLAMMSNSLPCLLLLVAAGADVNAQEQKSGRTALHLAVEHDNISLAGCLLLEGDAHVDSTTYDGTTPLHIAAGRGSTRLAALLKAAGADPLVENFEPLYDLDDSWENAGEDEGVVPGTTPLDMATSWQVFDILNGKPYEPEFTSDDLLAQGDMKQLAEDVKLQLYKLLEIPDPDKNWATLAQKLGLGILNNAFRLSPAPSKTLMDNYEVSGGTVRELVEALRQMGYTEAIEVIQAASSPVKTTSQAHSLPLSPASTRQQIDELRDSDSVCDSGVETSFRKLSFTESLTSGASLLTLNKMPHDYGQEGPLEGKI
# Sequence of Hypoxia-inducible factor 1-alpha (Homo sapiens) (Q16665 whole entry, looked up): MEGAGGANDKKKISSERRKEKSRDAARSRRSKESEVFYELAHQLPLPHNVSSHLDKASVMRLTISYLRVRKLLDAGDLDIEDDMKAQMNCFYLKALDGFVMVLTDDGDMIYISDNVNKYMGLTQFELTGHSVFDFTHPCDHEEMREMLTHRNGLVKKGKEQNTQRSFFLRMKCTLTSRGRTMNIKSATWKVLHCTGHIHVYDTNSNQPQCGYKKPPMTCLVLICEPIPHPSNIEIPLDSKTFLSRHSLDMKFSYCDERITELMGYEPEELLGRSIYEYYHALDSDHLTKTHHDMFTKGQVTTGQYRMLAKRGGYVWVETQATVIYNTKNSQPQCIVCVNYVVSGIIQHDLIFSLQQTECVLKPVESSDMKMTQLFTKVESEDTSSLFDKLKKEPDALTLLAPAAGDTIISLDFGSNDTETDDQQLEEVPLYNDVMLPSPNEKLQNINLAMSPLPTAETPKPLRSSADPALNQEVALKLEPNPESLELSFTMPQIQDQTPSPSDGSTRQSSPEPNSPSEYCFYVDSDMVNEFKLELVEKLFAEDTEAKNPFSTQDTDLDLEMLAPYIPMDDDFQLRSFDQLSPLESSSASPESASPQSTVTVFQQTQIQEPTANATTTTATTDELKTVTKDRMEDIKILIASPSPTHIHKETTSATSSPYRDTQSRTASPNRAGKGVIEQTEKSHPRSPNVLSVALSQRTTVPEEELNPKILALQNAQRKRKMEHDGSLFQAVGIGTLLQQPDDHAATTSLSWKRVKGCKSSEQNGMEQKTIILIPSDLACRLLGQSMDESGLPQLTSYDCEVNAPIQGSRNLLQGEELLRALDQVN
compound,measurement,setting,value
Nc1ccc(Cc2ccc(N)cc2)cc1,outcome,[1],inactive
same,outcome,[2],inactive
same,outcome,[3],inactive
same,outcome,HGF (gene 3082),inactive
same,outcome,[4],inactive
same,outcome,[5],inactive
same,outcome,[6],inactive
same,outcome,[7],inactive
same,outcome,[8],inactive
same,outcome,[9],inactive
same,outcome,[10],inactive
same,outcome,[11],inactive
same,outcome,[12],inactive
same,outcome,[13],inactive
same,outcome,[14],inactive
same,outcome,"MYC, MYC (gene 4609)",inactive
same,outcome,[15],inactive
same,outcome,[16],inactive
Cc1cc(N=Nc2ccccc2C)ccc1N,AC50,[1],3.55 µM (active)
same,AC50,[2],7.09 µM (active)
same,AC50,[3],12.8 µM (active)
same,outcome,HGF (gene 3082),inactive
same,AC50,[4],4.25 µM (active)
same,outcome,[5],inactive
same,AC50,[6],9.92 µM (active)
same,AC50,[8],2.45 µM (active)
same,outcome,[9],inactive
same,AC50,[10],17.2 µM (active)
same,outcome,[11],inactive
same,AC50,[12],3.22 µM (active)
same,AC50,[13],4.4 µM (active)
same,AC50,[17],3.67 µM (active)
same,outcome,[14],inactive
same,AC50,"MYC, MYC (gene 4609)",5.49 µM (active)
same,AC50,[18],12.2 µM (active)
same,AC50,[15],4.04 µM (active)
same,outcome,[16],inactive
Clc1ccccc1Cl,outcome,[1],inactive
same,outcome,[2],inactive
same,outcome,[3],inactive
same,outcome,HGF (gene 3082),inactive
same,outcome,[4],inactive
same,outcome,[5],inactive
same,outcome,[6],inactive
same,outcome,[7],inactive
same,outcome,[8],inactive
same,outcome,[9],inactive
same,outcome,[10],inactive
same,outcome,[11],inactive
same,outcome,[12],inactive
same,outcome,[13],inactive
same,outcome,[17],inactive
same,outcome,[14],inactive
same,outcome,"MYC, MYC (gene 4609)",inactive
same,outcome,[18],inactive
same,outcome,[15],inactive
same,outcome,[16],inactive

# Source: PubChem BioAssay (EPA / NIEHS)
